Compound activity as filed in PubChem.
Compounds with a hit are over-represented: about 7.9% of the library has one in this group of screens.
HCMV inh – human cytomegalovirus inhibition; activity change, negative = inhibition, % at 57.5 µM; HFF cells, HCMV-luciferase reporter, 72 h; active compounds read low; AID 1259415; actives 4.5% (n = 410,000); in the data active = activity change below about -60%; inconclusive = no clear call, values can overlap the other calls; inactive = above about -39%
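Compounds were evaluated in HFFs infected with an HCMV luciferase reporter virus (MOI 1 PFU/cell). Luciferase in lysates collected 72 h post infection served as the replication measure.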
HCV inh – HCV inhibition; Huh7.5.1 HCVcc-Cre infection, luciferase reporter, 44 h; Potency, µM (highest dose often 41.8 µM), without a hit: top-dose activity change, negative = inhibition, usual class: inhibitors; actives 3.4% (n = 340,000); AID 651820; active = well fitted inhibition curve with a large enough effect; inconclusive = small, poorly fitted or top-dose-only effect, or another doubt; inactive = no such curve, though single readings can be large or run the other way; note: potency is the fitted concentration of half-maximal effect
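Compounds are dispensed onto cells plated 4 h earlier at 1,000 per well, with HCVcc-Cre virus (about 0.5 moi) added next. Following 44 h of culture, luminescent signal is measured for 15 sec after 15 min with substrate at room temperature.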
FMDV inh – antivirals against foot and mouth disease virus | FMDV antiviral cell-based qHTS | Potency, µM (highest dose often 57.9 µM), for inactives: top-dose activity change, negative = inhibition, hits mostly inhibitors | actives 1.2% (n = 410,000); calls by dose curve; tested in HEK293T cells; note: read-out not given here; potency is the fitted concentration of half-maximal effect; nearly all actives have a fitted effect of over 45% in size
LASV entry inh – inhibitors of Lassa virus binding or cell entry; AID 540256; Potency, µM (highest dose often 37.9 µM), inactives show at the highest dose activity change, negative = inhibition, usual class: inhibitors; Lassa virus pseudotype entry inhibition, cell reporter; actives 1.2% (n = 300,000); calls by dose curve; tested in HEK293 cells; note: potency is the fitted concentration of half-maximal effect; nearly all actives have a fitted effect of over 50% in size
MARV entry inh – blocks Marburg virus binding to or entry into cells; AID 540276; Potency, µM (highest dose often 37.8 µM), for inactives: at the top dose activity change, negative = inhibition, most hits filed as inhibitors; actives 1.8% (n = 300,000); Marburg virus pseudotyped entry inhibition, cell reporter; calls by dose curve; tested in HEK293 cells; note: potency is the fitted concentration of half-maximal effect
Starred values were filed as active, the others as inactive; ? = inconclusive; · = not tested or not shown; [ ] = remark or other dose. % is set by controls: 0 for no effect and ±100 for the full control effect.

SMILES	HCMV inh	HCV inh	FMDV inh	LASV entry inh	MARV entry inh
CCOCCCNC(=O)Cn1ncc2c([nH]c3ccccc32)c1=O	10	·	-14%	-17%[46.1 µM]	·
Cc1ccc2nc(N3C(=O)CNC3=S)sc2c1	-92*	?	0%	?	?
Cc1ccc(C(=O)OCCc2sc[n+](Cc3ccccc3)c2C)cc1	-40	7%	-2%	5%	-2%
O=C1C(Nc2cccc(O)c2)=C(N2CCCCC2)C(=O)c2ccccc21	-28	2%	·	-24%	?
CCOC(=O)c1c(NC(=O)C2CCCN(S(=O)(=O)c3ccccc3)C2)sc2c1CCCC2 (stereo not given)	?	5.6µM*	-25%	?	?
O=C(NCCCN1CCCC1)c1ccc(CS(=O)(=O)c2ccc(Cl)cc2)o1	-34	?	-8%	·	·
CCOC(=O)Cn1cc(/C=C/[N+](=O)[O-])c2ccccc21	-74*	?	28µM*	·	·
CCCOc1ccc(/C=N/Nc2ccccc2[N+](=O)[O-])c(O)c1	?	11%	11µM*	2.8µM*	4.5µM*
CC1(C)Oc2ccc3ccc(=O)oc3c2/C(=C/NC2CCCCC2)C1=O	?	10µM*	0%	?	?
O=C1/C(=C/c2cccs2)COc2ccccc21	15	22%	-43%	15%	?
C=CCc1cc(Cl)ccc1OCCOCCNC(C)CC (stereo not given)	-11	?	-26%	?	11µM*
CCCC(C)NC(=O)COc1ccc(Sc2ccc(OCC(=O)NC(C)CCC)cc2)cc1 (stereo not given)	-72*	?	?	?	?
CCn1c(O)c(N=NC(=O)c2ccc(CSc3nncn3C)cc2)c2ccccc21	?	?	-20%	2%	-40%
CCC(=O)N1CCc2cc(Br)cc(S(=O)(=O)N(CC)Cc3ccccc3)c21	6	·	-7%	15%[46.1 µM]	4%[46.1 µM]
CC(C)NC(=S)NC(=O)/C=C/c1ccc(F)cc1	-76*	12%	-5%	-9%	?
COc1ccc2c(c1)/C(=C\c1cccc(/C=C3/C(=O)Nc4ccc(OC)cc43)n1)C(=O)N2	-98*	2.8µM*	7.1µM*	2.8µM*	1.6µM*
CCCC(=O)Nc1ccc(C=C(C(C)=O)C(C)=O)cc1	44	17%	22µM*	18%	-11%
Nc1nc(N)nc(COc2ccccc2)n1	-8	4%	11%	-8%	?
CN(C1=C(N2CCCCC2)C(=O)c2ccccc2C1=O)c1ccccc1	-20	13µM*	·	?	?
COc1ccc(Cl)cc1NC(=O)CCS(=O)(=O)c1nc(-c2cccs2)cc(C(F)(F)F)n1	-94*	·	32µM*	?	18%[46.1 µM]
CC(C)NC(=O)N1CCC2(CC1)CCN(C(=O)c1ccncc1)CC2	·	·	-2%	·	·
O=c1cc(-c2ccccc2)[nH]n1-c1ccc([N+](=O)[O-])cc1	-95*	-14%	?	-5%	-21%
Cc1ccc(CNC(=O)CS(=O)(=O)Cc2nc(-c3ccccc3C)oc2C)cc1	-61*	·	-10%	-21%[46.1 µM]	13%[46.1 µM]
O=C(NC1CCCCC1)c1cc2c(cc1Cl)N1CCCCCC1=NS2(=O)=O	-97*	-10%	8%	-14%	15%[46.1 µM]
CC(=O)c1ccc2c(c1)C1C(Cl)C(Sc3ccccc3[N+](=O)[O-])CC1C(c1ccccc1[N+](=O)[O-])N2 (stereo not given)	-88*	2.2µM*	-25%	?	?
SMILES	HCMV inh	HCV inh	FMDV inh	LASV entry inh	MARV entry inh
Cc1ccc(/C=C/C(=O)Nc2ccc(S(N)(=O)=O)cc2)o1	25	?	-11%	6%	3%
CCN(CCNC(=O)Nc1ccc(Cl)cc1)c1ccccc1	-21	14µM*	?	16µM*	?
COc1ccc(-c2cc3nc4n(c(=O)c3s2)CCC4)cc1	-23	-7%	0%	?	1.6µM*
CCCCNC(=O)c1cccc2c(=O)c(C)c(-c3ccccc3)oc12	-68*	?	0%	?	-23%
COc1ccc(S(=O)(=O)N/N=C\c2ccc3c(c2)OCO3)c(OC)c1	18	3.5µM*	33%	?	?
COc1cc(C2CC(=O)Nc3cc4c(cc32)OCCO4)cc(OC)c1O (stereo not given)	-25	·	-12%	-27%[46.1 µM]	5%[46.1 µM]
COC(=O)C1=C(N)Oc2cc(C)[nH]c(=O)c2[C@@H]1c1ccncc1	·	·	·	·	3%
CCOC(=O)CCN1C(=O)[C@@H]2[C@H]3[C@H](O)[C@H](O)CC(=NNC(=O)OCc4ccc(OC)cc4)[C@@H]3CC[C@H]2C1=O	·	·	·	?	12%[14.2 µM]
COc1ccccc1C(=O)NC(=O)Nc1ccc(-c2cc(C(F)(F)F)nn2-c2ccccc2)cc1	-36	·	?	-6%[46.1 µM]	-3%[46.1 µM]
Cc1csc(NC(=O)c2cccc(S(=O)(=O)N3CCCCC3)c2)n1	36	-1%	-27%	-30%	-52%
Cc1ccc(CNC(=O)c2ccc3c(c2)N(Cc2ccccc2Cl)C(=O)CS3)cc1	-38	·	-28%	1%[46.1 µM]	-26%[46.1 µM]
CN1C(=O)C2C[C@@]3(Br)c4ccccc4N(OOSc4ccccc4)[C@H]3N2C(=O)[C@@H]1Cc1ccccc1 (stereo not given in full)	-71*	-49%	-4%	·	·
Cc1ccnc(Nc2nc(-c3ccccc3)cs2)c1	52	?	-13%	·	·
COc1cc(/C=C2/CC/C(=C/c3ccc(O)c(OC)c3)C2=O)ccc1O	0	13µM*	-4%	·	·
Cc1cc2nccc(-c3ccc(OCCCF)cc3)n2n1	-61*	?	-16%	·	·
Cc1ccc(NC(=O)CCC(=O)c2cccs2)c(O)c1	-16	-26%	50%	·	·
Cc1ccc(NC(=O)Cn2ccn(Cc3ccc(Cl)cc3)c(=O)c2=O)cc1C	-12	·	-11%	16%[46.1 µM]	·
Cc1ccc(S(=O)(=O)Nc2ccc3c(c2)c(C(=O)OC(C)C)c(C)n3S(=O)(=O)c2ccc(C)cc2)cc1	10	·	1%	?	?
Cc1cccc(-n2ccnc2SCC(=O)Nc2cccc3ccccc23)c1	-23	·	0%	4%[46.1 µM]	·
Cc1cc(OCC(=O)Nc2ccc(CN3CCOCC3)cc2)c2c(C)cc(=O)oc2c1	19	-5%	-18%	·	·
O=[N+]([O-])c1ccc2nc(-c3ccccc3)cc(-c3ccccc3)c2c1	36	0%	-8%	-2%	?
CN[C@@H](C)[C@H](O)c1ccccc1	·	·	-7%	·	11µM*
C=CCOC(=O)c1[nH]c2c(c1C)C(=O)CC(c1ccco1)C2 (stereo not given)	·	-25%	6%	·	·
O=C(NCC(c1ccco1)N1CCN(c2ccc(F)cc2)CC1)c1cccs1 (stereo not given)	6	-25%	-12%	-22%	?
Cc1ccc(Nc2nnc(-c3ccc(C)c(S(=O)(=O)N4CCOCC4)c3)c3ccccc23)c(C)c1	-66*	·	-19%	?	·
CN1C2CCC1CC(OC(c1ccccc1)c1ccccc1N)C2 (stereo not given)	-4	?	-21%	?	18µM*
Cc1ccccc1Cn1ccc(=NCc2ccccc2)cc1	-98*	26%	1%	11%	12%[46.1 µM]
CCCS(=O)(=O)NCc1c(C)ncc2c1CCN(C(=O)c1c(F)ccc(F)c1F)C2	·	·	-8%	·	·
